# Unmarked numbers belong to inactive results. The source made the active and inactive calls. Calls follow the shape of the dose curve; as a rule, active = well fitted curve in the direction sought with a large enough effect in the repeat runs; inconclusive = weak or mixed curves; inactive = flat fitted curve, though single readings scatter.
# Test: qHTS assay to test for compound auto fluorescence at 590 nm (red) in HEK293 cells (AID 720679)
# Conditions: red autofluorescence 540/590 nm; series mostly up to 91.3 µM; fluorescence, % of fluorescent control: at the top concentration
# Description: National Center for Advancing Translational Sciences [NCATS]
# NIH Chemical Genomics Center [NCGC]
# U.S. Environmental Protection Agency [EPA]
# National Institutes of Environmental Health Sciences [NIEHS]
# National Toxicology Program [NTP]
# U.S. Food and Drug Administration [FDA]
# Compound auto fluorescence often interferes with screening of the compound library against various biological targets and signaling pathways. Some of these compounds may have fluorophoric properties. Such properties may interfere with the assay outputs resulting in false positives and/or negatives. To decrease such complications and ensure the compound activities are relevant in terms of biological response, the Tox21 10K compound library was screened for auto fluorescence.
# From the fluorophores used as reporter signals in our screening assays, the auto fluorescence equivalencies of compounds against three fluorophores have been evaluated: Triamterene, Fluorescein and Rose Bengal sodium for blue, green and red fluorescence, respectively. The fluorescence intensities were measured using Excitation/Emission wavelengths at 405/460nm, 485/535nm and 540/590nm for blue, green and red labels, respectively. This assay includes the red fluorescence data.
# Tox21 Assay Protocol Summary:
# 2,000 HEK293 cells in 5 uL of culture medium containing 10% dialyzed FBS per well were dispensed into black wall/clear bottom 1536-well plates using a Multidrop Combi Dispenser (Thermo Scientific). The assay plates were incubated for 4-5 hr at 37C to allow cell attachment to the well bottom, followed by the transfer of 23 nL compound or DMSO vehicle by a pintool work station (Kalypsys, San Diego, CA). After the assay plates were incubated overnight at 37C and 5% CO2, fluorescence intensities in the assay plates were measured by an Envision (PerkinElmer, Shelton, CT) plate reader using three labels for measuring blue, green and red fluorescence at […] 460, 535 and 590nm respectively.
# % is scaled to controls: 0 for no effect and ±100 for the full control effect.
Structure (SMILES),"fluorescence, % of fluorescent control",outcome
CCCCCCCCN(C)C,-0.0709%,
C=CC(=O)OCC(C)OCC(C)OCC(C)OC(=O)C=C (stereo not given),-0.961%,
C=CC(=O)OCCOC(=O)CCC(=O)O,-0.139%,
Cc1cccc(OCCOc2cccc(C)c2)c1,0.367% [at 95.7 µM],
Cn1c(NCCN(CCO)CCCc2ccc([N+](=O)[O-])cc2)cc(=O)n(C)c1=O,-0.0106% [at 46 µM],
O=C(O)Cc1cc(I)c(Oc2ccc(O)c(I)c2)c(I)c1,,inactive
CCOC(=S)SSC(=S)OCC,,inactive
CN1CCC(=C2c3ccccc3CCc3sccc32)CC1,0.441% [at 46 µM],
CC(C)(C)c1ccc(S)cc1,-0.084%,
N=C(N=C(N)N)N1CCOCC1,0.0856% [at 18.6 µM],
CC(=O)/C=C/C1C(C)=CCCC1(C)C (stereo not given),-0.583%,
CN1CCN(C2=Nc3ccccc3Sc3ccc(Cl)cc32)CC1,0.0711% [at 46 µM],
Cc1cccc(C(C)(C)C)c1O,0.137%,
CCCCOC(O)CC (stereo not given),0.257%,
NCc1ccccc1,-0.967%,
S=C(S)NCCNC(=S)S,-0.21%,
CCCCCCCCCCCCCCCCCBr,0.301% [at 18.6 µM],
CC(C)c1cccc(C(C)C)c1NC(=O)NS(=O)(=O)c1cc(C(C)(C)O)co1,-0.631%,
CCCC(C)C,0.141%,
O=S1(=O)c2cccc3cccc(c23)N1CCCN1CCN(c2ccc(F)cc2)CC1,-0.166% [at 46 µM],

Structure (SMILES),"fluorescence, % of fluorescent control",outcome
Oc1ccc(Sc2ccc(O)cc2)cc1,0.101%,
Cc1ccc2c(ccc3ccccc32)c1,-0.191%,
CCc1nn(C2CCCCC2)c2cc(C3(C#N)CCC(C(=O)O)CC3)ccc12 (stereo not given),-0.687%,
COCCCCCCCCOCCC[Si](C)(O[Si](C)(C)C)O[Si](C)(C)C,0.278%,
O=C(O)c1cccc(N(Cc2cccnc2)c2ccc(OC(F)F)c(OC(F)F)c2)c1,0.0187%,
CN(c1nccc(=O)[nH]1)C1CCN(c2nc3ccccc3n2Cc2ccc(F)cc2)CC1,0.0989% [at 46 µM],
CCN(CC)CCc1nc(-c2ccccc2)no1,0.0464% [at 18.6 µM],
CC1CCc2cc(F)cc3c(=O)c(C(=O)O)cn1c23 (stereo not given),-0.268% [at 46 µM],
NC1CCN(c2nc3c(cc2F)c(=O)c(C(=O)O)cn3-c2ccc(F)cc2F)C1 (stereo not given),0.0488% [at 46 µM],
C=CC[N+]1([C@H]2C[C@H]3[C@@H]4CC[C@H]5C[C@H](OC(C)=O)[C@@H](N6CCCCC6)C[C@]5(C)[C@H]4CC[C@]3(C)[C@H]2OC(=O)CC)CCCCC1,0.314% [at 46 µM],
CC(C)CCCCCCOC(=O)c1ccc(C(=O)OCCCCCCC(C)C)c(C(=O)OCCCCCCC(C)C)c1,0.237%,
CC(C)(C)C(=O)OCOP(=O)(COCCn1cnc2c(N)ncnc21)OCOC(=O)C(C)(C)C,0.0061% [at 46 µM],
OCC1CC2CC1C1CCC(CO)C21 (stereo not given),-0.135%,
Cc1ccc(O)c([C@H](CCN(C(C)C)C(C)C)c2ccccc2)c1,-0.338% [at 46 µM],
O=C(O)[C@@H]1[C@H]2C[C@H]3c4[nH]c5ccccc5c4CCN3C[C@@H]2CC[C@@H]1O,-0.335% [at 18.6 µM],
CC(C)(C)c1cc(O)c(C(C)(C)C)cc1O,0.346%,
Cc1cccc(Oc2ccccc2)c1,0.396%,
Cn1c(N)nc2nc[nH]c2c1=O,-0.63%,
Cc1nc2ccccc2n1Cc1ccc(Cl)cc1,-0.0169% [at 46 µM],
CCCCCOC(=O)c1ccc(O)cc1,-0.0139% [at 95.7 µM],
